Calls of active or inactive are those of the source. The calls were made as follows: active = hit-call score of the fitted dose curve at least 0.9, where 1 is the maximum; inactive = score below 0.9.
Columns and labels:
[1] = ATG_CRE_CIS: Attagene CIS-FACTORIAL HepG2 Assay for human cAMP Responsive Element (CRE) binding protein 3 (AID 2282926); details: HepG2 CRE cis-reporter, Attagene multiplexed mRNA; actives raise or lower the signal
Method in brief: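 Cells carrying cis-regulated reporter constructs respond through their own endogenous factors. After 24 h treatment, RNA is reverse-transcribed, amplified, labelled and sized by capillary electrophoresis; up- and down-regulation are both scored against vehicle.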

[2] = target: CCAAT/enhancer-binding protein beta (Homo sapiens) (UniProt P17676); assay: ATG_C_EBP_CIS: Attagene CIS-FACTORIAL HepG2 Assay for human CCAAT/Enhancer Binding Protein (C/EBP) beta (AID 2282927); details: HepG2 Attagene cis-factorial transcription factor reporter; actives raise or lower the signal
Chain of CCAAT/enhancer-binding protein beta (Homo sapiens) (P17676 whole entry, looked up): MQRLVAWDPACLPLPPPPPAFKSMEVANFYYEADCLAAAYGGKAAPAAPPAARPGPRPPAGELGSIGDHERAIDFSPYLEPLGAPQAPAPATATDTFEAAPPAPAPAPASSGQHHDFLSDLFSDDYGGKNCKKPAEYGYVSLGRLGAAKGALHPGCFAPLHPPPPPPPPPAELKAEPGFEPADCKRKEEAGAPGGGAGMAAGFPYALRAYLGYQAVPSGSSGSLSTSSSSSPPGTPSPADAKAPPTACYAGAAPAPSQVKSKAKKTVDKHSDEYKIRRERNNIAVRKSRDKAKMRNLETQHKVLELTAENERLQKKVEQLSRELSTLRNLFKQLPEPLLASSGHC
Method in brief: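 Transiently transfected HepG2 (MRTU library, endogenous TF-driven promoters); 24 h dosing; total RNA → oligo(dT) RT → PCR → 6-FAM primer extension → HpaI digest → CE; fit bidirectionally vs DMSO.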

[3] = ATG_CMV_CIS: Attagene CIS-FACTORIAL HepG2 Assay for human CMV (Internal Marker) (AID 2282928); details: HepG2 CMV promoter reporter, transcription factor profiling; actives raise or lower the signal;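 also: endpoint acts as a background internal control marker rather than a target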
Method in brief: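 Reporter transcripts from transfected HepG2 cells are isolated after 24 h of chemical dosing, reverse-transcribed and amplified. Fragments labeled with 6-FAM are cut with HpaI and quantified by capillary electrophoresis; DMSO defines baseline.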

[4] = ATG_DR4_LXR_CIS: Attagene CIS-FACTORIAL HepG2 Assay for human Liver X Receptor (LXR), DR4 submotif (AID 2282929); details: HepG2 Attagene DR4 cis-reporter, mRNA transcription; actives raise or lower the signal
Method in brief: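 HepG2 cells were transiently transfected with multiple cis-regulated reporter units and dosed for 24 hours. The DR4 reporter mRNA was quantified by RT-PCR, 6-FAM labelling and capillary electrophoresis. Bidirectional fits used DMSO as baseline.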

[5] = target: Aryl hydrocarbon receptor (Homo sapiens) (UniProt P35869); assay: ATG_Ahr_CIS: Attagene CIS-FACTORIAL HepG2 Assay for human Aryl Hydrocarbon Receptor (Ahr) (AID 2282930); details: HepG2 AhR cis-factorial reporter transcription; actives raise or lower the signal
Chain of Aryl hydrocarbon receptor (Homo sapiens) (P35869 whole entry, looked up): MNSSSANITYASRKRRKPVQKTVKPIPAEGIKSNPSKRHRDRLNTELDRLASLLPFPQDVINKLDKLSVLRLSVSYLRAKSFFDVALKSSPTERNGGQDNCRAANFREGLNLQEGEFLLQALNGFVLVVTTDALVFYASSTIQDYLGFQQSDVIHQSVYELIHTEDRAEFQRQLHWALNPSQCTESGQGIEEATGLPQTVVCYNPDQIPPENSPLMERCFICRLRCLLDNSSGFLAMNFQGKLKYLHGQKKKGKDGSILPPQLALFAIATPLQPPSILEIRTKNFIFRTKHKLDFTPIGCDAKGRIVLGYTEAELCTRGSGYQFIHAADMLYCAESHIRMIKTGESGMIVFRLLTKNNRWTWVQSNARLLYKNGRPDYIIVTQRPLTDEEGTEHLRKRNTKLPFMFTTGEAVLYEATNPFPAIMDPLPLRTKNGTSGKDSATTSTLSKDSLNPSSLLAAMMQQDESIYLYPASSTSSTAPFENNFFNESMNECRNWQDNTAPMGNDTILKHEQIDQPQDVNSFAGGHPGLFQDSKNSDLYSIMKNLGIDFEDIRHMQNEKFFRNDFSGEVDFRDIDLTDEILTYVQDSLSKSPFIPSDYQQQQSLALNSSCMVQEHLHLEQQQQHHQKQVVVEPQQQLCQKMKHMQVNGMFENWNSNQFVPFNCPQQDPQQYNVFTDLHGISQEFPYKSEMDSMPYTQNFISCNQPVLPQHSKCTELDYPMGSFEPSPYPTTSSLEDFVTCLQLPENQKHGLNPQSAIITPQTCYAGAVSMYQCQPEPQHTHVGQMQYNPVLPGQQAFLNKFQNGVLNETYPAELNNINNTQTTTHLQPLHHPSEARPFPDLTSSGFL
Method in brief: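 Read-out: reporter mRNA quantified by RT-PCR with fluorescent primer extension and capillary electrophoresis. Human HepG2 liver cells carried transfected cis-promoter reporter units and were exposed to chemical for 24 h; gain or loss fitted relative to DMSO.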

[6] = ATG_AP_1_CIS: Attagene CIS-FACTORIAL HepG2 Assay for human Activator Protein 1 (AP-1) (AID 2282931); details: HepG2 Attagene cis-factorial AP-1 reporter mRNA; actives raise or lower the signal
Method in brief: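 HepG2 cells transiently transfected with cis-element-driven reporter transcription units, dosed for 24 hours. Reporter mRNA measured by RT-PCR, 6-FAM labelling, HpaI digestion and capillary electrophoresis. Bidirectional fitting against DMSO baseline.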

[7] = ATG_AP_2_CIS: Attagene CIS-FACTORIAL HepG2 Assay for human Activator Protein 2 (AP-2) (AID 2282932); details: HepG2 AP-2 cis-reporter, Attagene transcription factor profiling; actives raise or lower the signal
Method in brief: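 Liver-derived HepG2 line, cis-reporter system measuring endogenous factors; 24 h dosing; reporter mRNA detected by fluorescent RT-PCR and capillary electrophoresis.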

[8] = target: Transcription factor E2F1 (Homo sapiens) (UniProt Q01094); assay: ATG_E2F_CIS: Attagene CIS-FACTORIAL HepG2 Assay for human E2F Transcription Factor 1 (AID 2282935); details: HepG2 Attagene cis-reporter, E2F reporter RNA transcripts; actives raise or lower the signal
Chain of Transcription factor E2F1 (Homo sapiens) (Q01094 whole entry, looked up): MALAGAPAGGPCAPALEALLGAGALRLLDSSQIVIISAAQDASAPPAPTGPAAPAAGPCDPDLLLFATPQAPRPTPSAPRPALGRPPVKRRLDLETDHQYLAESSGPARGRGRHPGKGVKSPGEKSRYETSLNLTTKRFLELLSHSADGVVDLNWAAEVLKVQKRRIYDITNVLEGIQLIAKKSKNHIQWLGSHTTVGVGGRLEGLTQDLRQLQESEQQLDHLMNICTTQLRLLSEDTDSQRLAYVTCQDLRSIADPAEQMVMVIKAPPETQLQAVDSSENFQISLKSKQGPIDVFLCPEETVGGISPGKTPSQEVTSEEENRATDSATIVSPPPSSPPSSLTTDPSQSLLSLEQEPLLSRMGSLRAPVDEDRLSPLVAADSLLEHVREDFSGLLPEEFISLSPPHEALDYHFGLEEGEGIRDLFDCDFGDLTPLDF
Method in brief: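 Liver-derived HepG2 cells expressing transfected promoter-driven reporter units received test chemical for 24 hours. Signal gains or losses were fitted bidirectionally against DMSO.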

[9] = ATG_BRE_CIS: Attagene CIS-FACTORIAL HepG2 Assay for human Bone Morphogenetic Protein (BMP) Response Element (BRE) (AID 2282933); details: HepG2 BMP response element reporter, Attagene transcription factor profiling; actives raise or lower the signal
Method in brief: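 HepG2 cells transiently transfected with multiplexed cis-element reporter units were dosed with chemical for 24 h. Reporter mRNA was measured by RT-PCR with fluorescent labelling, HpaI digestion and capillary electrophoresis; bidirectional fitting relative to DMSO.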

[10] = target: Retinoic acid receptor alpha (Homo sapiens) (UniProt P10276); assay: ATG_DR5_RAR_CIS: Attagene CIS-FACTORIAL HepG2 Assay for human Retinoic Acid Receptor Alpha (RARE), DR5 submotif (AID 2282934); details: HepG2 Attagene cis-factorial RARE DR5 reporter, mRNA; actives raise or lower the signal;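 as to AC50: reporter responds to endogenous RAR alpha beta and gamma in HepG2 not RARA alone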
Chain of Retinoic acid receptor alpha (Homo sapiens) (P10276 whole entry, looked up): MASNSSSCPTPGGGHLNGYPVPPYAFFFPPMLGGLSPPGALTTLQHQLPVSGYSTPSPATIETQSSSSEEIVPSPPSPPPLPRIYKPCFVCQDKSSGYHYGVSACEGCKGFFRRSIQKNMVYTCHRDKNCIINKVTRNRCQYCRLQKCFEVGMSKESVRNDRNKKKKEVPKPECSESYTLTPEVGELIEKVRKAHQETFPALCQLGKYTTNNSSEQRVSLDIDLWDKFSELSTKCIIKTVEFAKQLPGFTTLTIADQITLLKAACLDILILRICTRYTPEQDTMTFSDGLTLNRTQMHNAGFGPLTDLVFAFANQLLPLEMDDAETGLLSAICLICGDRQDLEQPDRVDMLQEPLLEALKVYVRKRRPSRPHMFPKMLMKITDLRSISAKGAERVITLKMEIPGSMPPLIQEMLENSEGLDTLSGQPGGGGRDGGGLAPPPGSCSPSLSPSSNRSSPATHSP
Method in brief: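 Read-out: DR5-driven reporter transcript measured by RT-PCR, 6-FAM primer extension, HpaI digest and capillary electrophoresis. Human HepG2 liver cells carry transiently transfected cis-element reporter constructs; dosing lasts 24 h. Gain or loss of signal fitted against DMSO baseline.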

Cc1ccc2ccccc2n1
outcome [1]: inactive
outcome [2]: inactive
outcome [3]: inactive
outcome [4]: inactive
AC50 [5]: 18.3 µM (active)
outcome [6]: inactive
outcome [7]: inactive
outcome [8]: inactive

COc1ccc(OC)c(OC)c1
outcome [1]: inactive
outcome [3]: inactive
outcome [4]: inactive
outcome [5]: inactive
outcome [6]: inactive
outcome [7]: inactive
outcome [9]: inactive
outcome [8]: inactive

NC(=O)NC1NC(=O)NC1=O (centres undefined)
outcome [1]: inactive
outcome [3]: inactive
outcome [5]: inactive
outcome [6]: inactive
outcome [7]: inactive
outcome [9]: inactive

COC(=O)C1=C(C)NC(C)=C(C(=O)OCCN(C)Cc2ccccc2)C1c1cccc([N+](=O)[O-])c1 (centres undefined)
outcome [1]: inactive
outcome [3]: inactive
AC50 [4]: 8.22 µM (active)
outcome [5]: inactive
outcome [6]: inactive
AC50 [7]: 26.5 µM (active)
AC50 [9]: 17.9 µM (active)
AC50 [8]: 25 µM (active)

O=C1CCc2ccccc2O1
outcome [1]: inactive
outcome [3]: inactive
outcome [4]: inactive
outcome [5]: inactive
outcome [6]: inactive
outcome [7]: inactive
outcome [9]: inactive
outcome [8]: inactive

CCCc1ccccc1O
outcome [1]: inactive
outcome [3]: inactive
outcome [4]: inactive
AC50 [5]: 23.9 µM (active)
outcome [6]: inactive
outcome [7]: inactive
outcome [8]: inactive

C=CC(C)(O)CCC=C(C)CCC=C(C)C (centres undefined)
AC50 [1]: 126 µM (active)
AC50 [3]: 183 µM (active)
outcome [4]: inactive
AC50 [5]: 51 µM (active)
AC50 [6]: 154 µM (active)
AC50 [7]: 161 µM (active)
outcome [9]: inactive
outcome [8]: inactive

CCC(=O)OCCC(C)CCC=C(C)C (centres undefined)
outcome [1]: inactive
outcome [3]: inactive
outcome [4]: inactive
outcome [5]: inactive
outcome [6]: inactive
outcome [7]: inactive
outcome [9]: inactive
AC50 [10]: 72.4 µM (active)
outcome [8]: inactive

CCCCCCCCCCN
outcome [1]: inactive
outcome [3]: inactive
outcome [4]: inactive
outcome [5]: inactive
outcome [6]: inactive
outcome [7]: inactive
outcome [9]: inactive
outcome [10]: inactive
outcome [8]: inactive

CCCOCC(C)O (centres undefined)
outcome [1]: inactive
outcome [3]: inactive
outcome [4]: inactive
outcome [5]: inactive
outcome [6]: inactive
outcome [9]: inactive

CC(=O)OCCC(C)CC(C)(C)C (centres undefined)
outcome [1]: inactive
outcome [3]: inactive
outcome [4]: inactive
outcome [5]: inactive
outcome [6]: inactive
outcome [7]: inactive
outcome [8]: inactive

Clc1cccc(Cl)n1
outcome [1]: inactive
outcome [3]: inactive
outcome [5]: inactive
outcome [6]: inactive
outcome [7]: inactive
outcome [9]: inactive
outcome [8]: inactive

COC(=O)Cc1cccc2ccccc12
outcome [1]: inactive
outcome [3]: inactive
outcome [4]: inactive
outcome [5]: inactive
outcome [6]: inactive
outcome [7]: inactive
outcome [9]: inactive
outcome [8]: inactive
